The source of these data is ChEMBL document CHEMBL1961873, “Compounds: GSK PKIS; Assays: Nanosyn kinase panel” (2012).

The term inhibition denotes the change of the read-out against control, counted positive when it falls.

“And” between values parts separate entries of the source, which are not always exact repeats. Equal values may be shown once.

In assay [1] the test system is Tyrosine-protein kinase ABL1 (Homo sapiens), P00519 [T315I]. Conditions: at 1 µM.
The test system of assay [2] is Tyrosine-protein kinase ABL1 (Homo sapiens), P00519 [Y253F]. Conditions: at 0.1 µM.
Assay [3] has the same test system. As to conditions: at 1 µM.
The target in assay [4] is Tyrosine-protein kinase ABL1 (Homo sapiens) (UniProt P00519). As to conditions: at 0.1 µM.
Assay [5] shares this target. As to conditions: at 1 µM.
For assay [6], the target named is ALK tyrosine kinase receptor (Homo sapiens) (UniProt Q9UM73). Conditions: at 0.1 µM.
The target is the same in assay [7]. Conditions: at 1 µM.
In assay [8] the target is Tyrosine-protein kinase ABL2 (Homo sapiens) (UniProt P42684). As to conditions: at 0.1 µM.
The target is the same in assay [9]. As to conditions: at 1 µM.
Assay [10] addresses Tyrosine-protein kinase receptor UFO (Homo sapiens) (UniProt P30530). Conditions: at 0.1 µM.
For assay [11] the target is unchanged. Conditions: at 1 µM.
Assay [12] deals with Tyrosine-protein kinase Blk (Homo sapiens) (UniProt P51451). As to conditions: at 0.1 µM.
The target is the same in assay [13]. As to conditions: at 1 µM.
Assay [14] deals with T1, Cytoplasmic tyrosine-protein kinase BMX (Homo sapiens) (UniProt P51813).
T1 sequence (whole entry): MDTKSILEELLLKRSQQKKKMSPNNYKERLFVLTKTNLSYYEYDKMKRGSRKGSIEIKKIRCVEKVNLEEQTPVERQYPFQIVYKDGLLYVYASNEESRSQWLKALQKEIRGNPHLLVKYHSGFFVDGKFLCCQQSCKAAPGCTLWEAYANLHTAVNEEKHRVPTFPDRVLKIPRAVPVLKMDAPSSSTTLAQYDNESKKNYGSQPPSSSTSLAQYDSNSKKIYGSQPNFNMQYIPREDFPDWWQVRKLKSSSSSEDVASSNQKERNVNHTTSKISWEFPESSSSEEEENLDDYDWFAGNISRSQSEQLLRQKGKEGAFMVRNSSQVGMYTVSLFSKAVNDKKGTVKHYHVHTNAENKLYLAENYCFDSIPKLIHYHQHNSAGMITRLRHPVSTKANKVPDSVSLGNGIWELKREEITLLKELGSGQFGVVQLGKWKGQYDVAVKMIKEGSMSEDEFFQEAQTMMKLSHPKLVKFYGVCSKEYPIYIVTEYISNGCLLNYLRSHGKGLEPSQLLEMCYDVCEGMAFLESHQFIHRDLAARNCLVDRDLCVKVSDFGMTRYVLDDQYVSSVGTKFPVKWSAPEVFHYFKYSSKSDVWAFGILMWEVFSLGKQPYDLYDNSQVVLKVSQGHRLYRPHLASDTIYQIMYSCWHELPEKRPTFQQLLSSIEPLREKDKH
Conditions: at 0.1 µM.

In assay [15] the target is T1, Cytoplasmic tyrosine-protein kinase BMX (Homo sapiens). As to conditions: at 1 µM.
Assay [16] deals with Protein-tyrosine kinase 6 (Homo sapiens) (UniProt Q13882). As to conditions: at 0.1 µM.
The target is the same in assay [17]. Conditions: at 1 µM.
Assay [18] has as its target Tyrosine-protein kinase BTK (Homo sapiens) (UniProt Q06187). Conditions: at 0.1 µM.
Assay [19] shares this target. Conditions: at 1 µM.
Assay [20] concerns the target Tyrosine-protein kinase CSK (Homo sapiens) (UniProt P41240). As to conditions: at 0.1 µM.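 Further: value given is the averaged percent inhibition of CSK kinase activity, from the GSK PKIS kinase inhibitor set screening panel.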

Sequence of Tyrosine-protein kinase ABL2 (Homo sapiens) (P42684 whole entry): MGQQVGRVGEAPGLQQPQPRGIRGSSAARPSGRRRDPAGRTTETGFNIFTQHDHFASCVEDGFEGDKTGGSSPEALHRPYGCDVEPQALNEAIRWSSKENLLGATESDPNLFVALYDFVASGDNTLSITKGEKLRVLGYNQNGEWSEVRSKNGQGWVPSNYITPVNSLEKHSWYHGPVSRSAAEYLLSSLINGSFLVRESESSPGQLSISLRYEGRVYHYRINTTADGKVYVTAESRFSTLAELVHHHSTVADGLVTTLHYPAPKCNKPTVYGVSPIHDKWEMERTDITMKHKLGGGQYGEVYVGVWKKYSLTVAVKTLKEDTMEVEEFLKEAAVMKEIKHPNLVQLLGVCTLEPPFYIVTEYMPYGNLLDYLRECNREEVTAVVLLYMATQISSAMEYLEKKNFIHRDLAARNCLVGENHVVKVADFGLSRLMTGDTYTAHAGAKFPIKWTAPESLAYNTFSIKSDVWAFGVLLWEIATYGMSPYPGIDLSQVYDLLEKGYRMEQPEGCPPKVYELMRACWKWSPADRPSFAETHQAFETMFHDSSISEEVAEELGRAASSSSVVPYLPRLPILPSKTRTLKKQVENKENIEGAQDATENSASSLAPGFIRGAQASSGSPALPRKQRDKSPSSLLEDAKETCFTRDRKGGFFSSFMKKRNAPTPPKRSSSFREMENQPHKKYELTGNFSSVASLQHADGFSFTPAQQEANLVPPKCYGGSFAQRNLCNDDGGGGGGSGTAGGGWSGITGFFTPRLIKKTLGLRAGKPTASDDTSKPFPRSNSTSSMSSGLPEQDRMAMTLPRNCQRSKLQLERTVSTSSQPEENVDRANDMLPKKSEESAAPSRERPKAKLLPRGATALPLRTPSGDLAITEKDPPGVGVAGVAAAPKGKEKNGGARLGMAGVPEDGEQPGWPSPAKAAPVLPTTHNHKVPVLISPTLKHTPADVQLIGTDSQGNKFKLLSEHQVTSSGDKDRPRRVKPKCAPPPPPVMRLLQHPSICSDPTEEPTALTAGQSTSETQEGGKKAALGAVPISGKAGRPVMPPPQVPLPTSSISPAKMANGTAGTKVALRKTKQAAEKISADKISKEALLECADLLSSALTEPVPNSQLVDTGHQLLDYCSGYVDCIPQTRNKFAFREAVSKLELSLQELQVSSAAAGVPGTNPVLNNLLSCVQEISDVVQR
Sequence of Tyrosine-protein kinase CSK (Homo sapiens) (P41240 2-450 limits assumed): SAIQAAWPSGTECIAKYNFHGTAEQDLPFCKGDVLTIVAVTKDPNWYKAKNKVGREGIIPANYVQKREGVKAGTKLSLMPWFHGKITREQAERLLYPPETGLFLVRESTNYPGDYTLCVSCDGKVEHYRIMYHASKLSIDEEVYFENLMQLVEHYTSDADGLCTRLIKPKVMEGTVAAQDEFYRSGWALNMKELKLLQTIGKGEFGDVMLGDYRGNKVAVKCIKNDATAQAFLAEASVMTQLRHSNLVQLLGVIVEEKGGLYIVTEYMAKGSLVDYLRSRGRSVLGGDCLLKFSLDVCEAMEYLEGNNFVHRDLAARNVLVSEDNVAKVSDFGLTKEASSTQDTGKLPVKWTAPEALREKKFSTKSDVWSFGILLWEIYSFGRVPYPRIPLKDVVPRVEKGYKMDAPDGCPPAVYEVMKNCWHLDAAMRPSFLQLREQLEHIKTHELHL
Sequence of ALK tyrosine kinase receptor (Homo sapiens) (Q9UM73 19-1620 limits assumed): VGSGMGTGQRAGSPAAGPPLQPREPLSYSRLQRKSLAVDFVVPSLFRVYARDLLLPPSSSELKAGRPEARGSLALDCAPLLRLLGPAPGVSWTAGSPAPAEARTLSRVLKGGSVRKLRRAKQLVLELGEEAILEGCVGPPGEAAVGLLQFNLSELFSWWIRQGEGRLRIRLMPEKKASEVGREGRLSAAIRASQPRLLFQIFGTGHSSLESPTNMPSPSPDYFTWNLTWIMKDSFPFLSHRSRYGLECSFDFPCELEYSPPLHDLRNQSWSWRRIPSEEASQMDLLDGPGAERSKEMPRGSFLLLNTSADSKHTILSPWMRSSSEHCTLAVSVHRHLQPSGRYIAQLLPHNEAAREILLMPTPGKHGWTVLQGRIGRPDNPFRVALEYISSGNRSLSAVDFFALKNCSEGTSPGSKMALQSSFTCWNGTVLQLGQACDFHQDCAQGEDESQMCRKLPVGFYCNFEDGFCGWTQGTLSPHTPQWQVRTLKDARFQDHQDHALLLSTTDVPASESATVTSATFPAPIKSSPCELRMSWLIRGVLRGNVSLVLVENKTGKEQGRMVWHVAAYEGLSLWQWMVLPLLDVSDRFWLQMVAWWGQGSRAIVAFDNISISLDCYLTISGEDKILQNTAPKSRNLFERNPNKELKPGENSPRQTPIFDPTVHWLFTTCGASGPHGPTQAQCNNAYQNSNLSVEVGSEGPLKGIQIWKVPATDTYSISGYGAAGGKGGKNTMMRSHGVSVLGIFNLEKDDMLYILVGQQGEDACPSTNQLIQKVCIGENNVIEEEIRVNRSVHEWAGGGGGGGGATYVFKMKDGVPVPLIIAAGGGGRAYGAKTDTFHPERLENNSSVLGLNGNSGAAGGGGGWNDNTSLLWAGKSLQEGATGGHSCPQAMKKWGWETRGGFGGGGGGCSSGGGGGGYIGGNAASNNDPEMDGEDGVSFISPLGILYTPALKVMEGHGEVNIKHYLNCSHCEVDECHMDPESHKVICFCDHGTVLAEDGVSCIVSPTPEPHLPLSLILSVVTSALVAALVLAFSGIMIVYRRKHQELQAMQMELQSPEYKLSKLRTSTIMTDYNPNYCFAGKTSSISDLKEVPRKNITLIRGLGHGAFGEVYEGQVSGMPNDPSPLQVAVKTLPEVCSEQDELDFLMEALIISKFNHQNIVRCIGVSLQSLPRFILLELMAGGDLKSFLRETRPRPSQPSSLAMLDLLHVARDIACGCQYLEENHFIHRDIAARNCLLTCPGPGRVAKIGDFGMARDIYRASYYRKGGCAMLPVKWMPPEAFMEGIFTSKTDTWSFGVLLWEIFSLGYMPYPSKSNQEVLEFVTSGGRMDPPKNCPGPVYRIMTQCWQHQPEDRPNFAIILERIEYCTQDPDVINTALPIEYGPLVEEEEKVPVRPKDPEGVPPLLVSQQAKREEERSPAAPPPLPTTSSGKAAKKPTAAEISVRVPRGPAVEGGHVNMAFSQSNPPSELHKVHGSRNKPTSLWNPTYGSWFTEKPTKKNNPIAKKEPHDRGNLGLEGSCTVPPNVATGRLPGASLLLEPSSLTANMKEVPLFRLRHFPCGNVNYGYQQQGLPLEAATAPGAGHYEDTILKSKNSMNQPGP
Sequence of Tyrosine-protein kinase Blk (Homo sapiens) (P51451 2-505 limits assumed): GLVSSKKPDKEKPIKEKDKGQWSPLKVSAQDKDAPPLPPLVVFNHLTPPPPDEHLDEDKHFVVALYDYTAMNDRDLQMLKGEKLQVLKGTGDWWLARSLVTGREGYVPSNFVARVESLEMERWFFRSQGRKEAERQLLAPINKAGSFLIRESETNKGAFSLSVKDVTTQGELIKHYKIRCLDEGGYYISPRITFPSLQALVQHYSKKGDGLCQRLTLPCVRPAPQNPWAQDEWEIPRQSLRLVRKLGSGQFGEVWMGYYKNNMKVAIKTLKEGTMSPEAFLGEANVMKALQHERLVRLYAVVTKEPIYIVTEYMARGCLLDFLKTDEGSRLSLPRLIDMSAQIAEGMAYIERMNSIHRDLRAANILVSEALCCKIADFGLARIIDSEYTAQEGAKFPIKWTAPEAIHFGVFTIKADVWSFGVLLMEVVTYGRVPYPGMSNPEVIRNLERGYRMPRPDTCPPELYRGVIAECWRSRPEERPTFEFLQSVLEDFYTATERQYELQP
Sequence of Tyrosine-protein kinase receptor UFO (Homo sapiens) (P30530 whole entry): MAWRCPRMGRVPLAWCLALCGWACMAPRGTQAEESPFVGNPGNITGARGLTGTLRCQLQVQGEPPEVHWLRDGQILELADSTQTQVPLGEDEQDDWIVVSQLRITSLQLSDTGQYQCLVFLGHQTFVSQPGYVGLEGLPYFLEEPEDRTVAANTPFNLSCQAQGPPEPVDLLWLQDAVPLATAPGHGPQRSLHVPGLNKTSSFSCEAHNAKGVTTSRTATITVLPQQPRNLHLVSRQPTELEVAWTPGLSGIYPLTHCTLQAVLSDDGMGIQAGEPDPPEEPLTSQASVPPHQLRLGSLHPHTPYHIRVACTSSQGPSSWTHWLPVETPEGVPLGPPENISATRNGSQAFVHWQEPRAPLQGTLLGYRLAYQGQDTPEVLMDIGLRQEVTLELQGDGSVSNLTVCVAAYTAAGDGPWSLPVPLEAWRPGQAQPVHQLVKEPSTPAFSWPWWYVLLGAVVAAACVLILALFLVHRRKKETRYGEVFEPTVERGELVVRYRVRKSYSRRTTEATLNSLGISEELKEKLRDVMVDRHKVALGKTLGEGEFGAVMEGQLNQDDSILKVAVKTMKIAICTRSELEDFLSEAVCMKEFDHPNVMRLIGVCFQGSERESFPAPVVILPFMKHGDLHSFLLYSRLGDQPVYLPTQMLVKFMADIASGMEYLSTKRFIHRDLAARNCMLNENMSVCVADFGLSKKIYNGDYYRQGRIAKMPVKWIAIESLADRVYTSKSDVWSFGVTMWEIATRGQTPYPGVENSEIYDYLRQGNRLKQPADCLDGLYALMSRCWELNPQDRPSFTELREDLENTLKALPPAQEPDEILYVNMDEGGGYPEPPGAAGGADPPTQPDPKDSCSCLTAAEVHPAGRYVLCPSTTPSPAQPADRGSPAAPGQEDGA
Sequence of Protein-tyrosine kinase 6 (Homo sapiens) (Q13882 whole entry, looked up): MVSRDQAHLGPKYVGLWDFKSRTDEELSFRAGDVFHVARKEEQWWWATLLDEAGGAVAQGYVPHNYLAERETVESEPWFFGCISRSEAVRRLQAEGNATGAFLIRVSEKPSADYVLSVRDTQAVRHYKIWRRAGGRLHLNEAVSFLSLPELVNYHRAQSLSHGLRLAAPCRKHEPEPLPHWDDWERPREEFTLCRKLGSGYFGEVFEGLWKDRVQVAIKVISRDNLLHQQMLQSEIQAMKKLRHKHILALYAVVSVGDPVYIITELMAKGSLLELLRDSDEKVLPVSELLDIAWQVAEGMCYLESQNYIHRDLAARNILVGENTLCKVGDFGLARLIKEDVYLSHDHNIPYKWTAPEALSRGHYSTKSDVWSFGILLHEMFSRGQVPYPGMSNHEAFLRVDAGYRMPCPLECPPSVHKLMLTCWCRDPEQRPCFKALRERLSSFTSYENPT

With `CN1CCN(Cc2ccc(-c3cc4ncnc(Nc5ccc(OCc6cccc(F)c6)c(Cl)c5)c4s3)o2)CC1`, the inhibition in assay [1] was 16.3% and 19.7%; in assay [2] it was 4.69% and 4.76%; in assay [3] it was 12.2% and 15.9%; in [4], 3.24% and 4%; in assay [5] it was 9.31% and 11%; in assay [6] it was 2.64% and 4.3%. Besides, the inhibition was 8.37% and 11.1% in [7]; 3.03% and 4.53% in [8]; 5.38% and 10.7% in assay [9]; -3.61% and -5.96% in assay [10]; -0.55% and -6.25% in [11]; 2.97% and 3.59% in [12]. Besides, the inhibition was 13.3% and 15.7% in [13]; 1.68% and 6.37% in [14]; 5.03% and 3.73% in assay [15]; 6.28% and 7.91% in assay [16]; 29.5% and 33.2% in [17]; -0.21% and -0.71% in [18]. Moreover, the inhibition is 2.04% and 2.62% in assay [19]; 2.47% and 5.63% in assay [20].

For the compound `CNC(=O)c1sc(-n2cnc3cc(OC)c(OC)cc32)cc1OCc1ccccc1C(F)(F)F`, the inhibition in assay [1] worked out at 4.16%; in assay [2], 2.46%; in [3], 10.3%; in [4], 8.39%; in [5], 17.2%; in assay [6], 3.52%. The inhibition in assay [7] is 5.76%; in [8], 5.79%; in assay [9] it was 13.2%; in assay [10], -4.3%; in [11], -2.36%; in assay [12], 3.39%. Further, the inhibition in assay [13] was found to be 7.51%; in [14], 4.57%; in assay [15], 2.17%; in assay [16] it was 0.08%; in assay [17], 2.98%; in assay [18] it was 0.62%. Further, the inhibition was determined as 3.2% in assay [19] and 3.42% in assay [20].

Consider `NC(=O)c1ccc2c(-c3ccnc(NCCCO)n3)c(-c3ccc(F)cc3)nn2c1`, for which the inhibition in [1] is 6.37%; in [2] it was 7.28%; in assay [3] it was 8.72%; in assay [4], 4.37%; in assay [5], 13.2%; in [6], 3.18%. Moreover, the inhibition in assay [7] was 7.82%; in assay [8], 4.85%; in assay [9], 10.1%; in [10] it was -6.77%; in [11] it was 0.42%; in [12] it was 2.21%. Moreover, the inhibition in assay [13] stood at 6.11%; in assay [14] it was 1.45%; in [15] it was 9.25%; in [16] it was 6.4%; in assay [17], 17.1%; in assay [18], 0.41%. Moreover, the inhibition stood at 0.35% in assay [19] and 6.17% in assay [20].

On to `COc1c(C(N)=O)cc(-c2ccc(Cl)cc2)cc1-c1ccc(S(N)(=O)=O)cc1`, for which the inhibition in [1] was 2.49%; in assay [2] it was 2.41%; in assay [3] it was 4.61%; in assay [4], 3.19%; in [5] it was 3.54%; in assay [6] it was 5.82%. The inhibition in [7] is 7.26%; in assay [8], 2.13%; in assay [9], 3.9%; in [10] it was -6.59%; in [11] it was -6.03%; in [12] it was 1.95%. Besides, the inhibition in [13] is 3.34%; in assay [14], 4.08%; in [15] it was 6.04%; in [16], 3.21%; in assay [17], 4.09%; in assay [18], -1.27%. Further, the inhibition in [19] was -0.85%; in assay [20], 3.55%.

As for `CCn1c(-c2nonc2N)nc2cncc(C(=O)NCCNC)c21`, the inhibition in assay [1] is 5.14%; in assay [2], 8.7%; in [3] it was 7.62%; in assay [4], 3.3%; in [5] it was 5.3%; in assay [6], 1.99%. For the same compound, the inhibition in assay [7] is 4.23%; in assay [8] it was 2.36%; in [9] it was 4.11%; in assay [10], -8.56%; in assay [11], -6.19%; in assay [12], 3.13%. Moreover, the inhibition was 5.42% in assay [13]; 3.81% in assay [14]; 5.15% in [15]; 2.42% in [16]; 5.45% in assay [17]; -1.55% in assay [18]. The inhibition in assay [19] was determined as 0.11%; in [20], 3.43%.

Regarding `O=C(O[C@H]1CN[C@H](C#Cc2cc3ncnc(Nc4ccc5c(cnn5Cc5ccccc5)c4)c3s2)C1)N1CCOCC1`, the inhibition was 0.36% in assay [1]; -0.26% in assay [2]; 0.7% in [3]; -0.22% in [4]; 2.55% in [5]; -0.47% in assay [6]. Also, the inhibition in assay [7] is 0.05%; in assay [8] it was -0.58%; in assay [9], 2.25%; in [10], 0.41%; in assay [11], 2.46%; in [12], -0.69%. For the same compound, the inhibition is 6.27% in [13]; -1.03% in assay [14]; 2.39% in [15]; 1.71% in assay [16]; 2.7% in [17]; 2.14% in assay [18]. Also, the inhibition is 1.05% in assay [19] and -1.39% in [20].

For `Cn1c(-c2nonc2N)nc2cnccc21`, the inhibition in assay [1] turned out to be 1.83%; in assay [2] it was 4.55%; in assay [3], 0.38%; in assay [4], 4%; in assay [5] it was 4.6%; in assay [6], 1.93%. Also, the inhibition is 3.93% in [7]; 2.62% in [8]; 7.75% in assay [9]; -6.37% in assay [10]; -1.86% in assay [11]; 0.51% in [12]. The inhibition worked out at 0.41% in [13]; 9.58% in assay [14]; 4.09% in [15]; 4.32% in assay [16]; 4.24% in [17]; 0.86% in assay [18]. The inhibition in assay [19] stood at 0.33%; in assay [20] it was 3.1%.

On to `Nc1ncnc2occ(-c3ccc(NC(=O)Nc4cc(C(F)(F)F)ccc4F)cc3)c12`, for which the inhibition in [1] was 91.1% and 85%; in assay [2] it was 10.7% and 5.56%; in assay [3], 44.9% and 29.1%; in assay [4] it was 10.9% and 4.97%; in assay [5], 58.9% and 35.7%; in [6] it was 2.84% and -1.14%. Also, the inhibition is 22.8% and 12.6% in [7]; 25.2% and 23.9% in [8]; 64.2% and 56.4% in [9]; -3.96% and -3.19% in assay [10]; 37.3% and 23.5% in assay [11]; 4.09% and 1.25% in assay [12]. Also, the inhibition in assay [13] was 39% and 23.5%; in [14], 17.8% and 9.86%; in assay [15], 69.5% and 57.2%; in [16], 3.76% and -0.33%; in assay [17], 4.26% and 3.06%; in [18], 0.97% and 0.09%. Besides, the inhibition in assay [19] was 5.11% and 1.18%; in [20], 6.39% and 0.36%.

Turning to `COc1cccc(-n2ncc3c(N/N=C/c4ccc(C(=O)NCCN(C)C)cc4)ncnc32)c1`, the inhibition turned out to be 95% in [1]; 93.3% in [2]; 94.5% in assay [3]; 81.7% in assay [4]; 83.1% in [5]; 3.26% in [6]. For the same compound, the inhibition in assay [7] came to 8.56%; in [8], 73.3%; in assay [9], 82%; in [10], 3.3%; in assay [11] it was 40.9%; in [12], 18.1%. For the same compound, the inhibition came to 73% in assay [13]; 9.47% in [14]; 46.3% in assay [15]; 9.98% in [16]; 53.4% in [17]; 1.25% in assay [18]. Also, the results for the inhibition in assay [19] and in assay [20] were 1.98% and 3.74%, respectively.
